Results taken from PubChem BioAssay.
Calls of active or inactive are those of the source.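 The calls were made as follows: active = thallium flux through the channel raised or lowered by more than 3 SD from vehicle-only wells, actives on both sides; inactive = the rest.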

Columns and labels:
Experiment in all cases: BK channel mutant inhibitors and activators – cell-based, U2OS BacMam, thallium flux, beta subunits, selectivity assay, profiling panel (AID 1259406);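 also: initial slope of Thallos dye fluorescence rise after thallium is added; log ratio against the mean of 0.3% DMSO vehicle wells on the same plate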
F380Y/beta2Delta = conditions: U2OS BacMam BK variants, at 30 µM
F380Y/beta4 = conditions: U2OS BacMam BK variants, at 30 µM
[1] = molecular target: Calcium-activated potassium channel subunit alpha-1 (Homo sapiens) + Leucine-rich repeat-containing protein 26 (Homo sapiens) (UniProt Q12791+Q2I0M4); conditions: U2OS BacMam BK variants, F380Y/Slo1WT/gamma1, at 30 µM
R275C = conditions: U2OS BacMam BK variants, at 30 µM
R275C/beta1 = conditions: U2OS BacMam BK variants, at 30 µM
R275C/beta2Delta = conditions: U2OS BacMam BK variants, at 30 µM
R275C/beta4 = conditions: U2OS BacMam BK variants, at 30 µM
R275C/Slo1WT/beta2 = conditions: U2OS BacMam BK variants, at 30 µM

Measured: log fold change Tl+ flux

Sequence of Calcium-activated potassium channel subunit alpha-1 (Homo sapiens) + Leucine-rich repeat-containing protein 26 (Homo sapiens) (Q2I0M4 whole entry, looked up, one chain of several): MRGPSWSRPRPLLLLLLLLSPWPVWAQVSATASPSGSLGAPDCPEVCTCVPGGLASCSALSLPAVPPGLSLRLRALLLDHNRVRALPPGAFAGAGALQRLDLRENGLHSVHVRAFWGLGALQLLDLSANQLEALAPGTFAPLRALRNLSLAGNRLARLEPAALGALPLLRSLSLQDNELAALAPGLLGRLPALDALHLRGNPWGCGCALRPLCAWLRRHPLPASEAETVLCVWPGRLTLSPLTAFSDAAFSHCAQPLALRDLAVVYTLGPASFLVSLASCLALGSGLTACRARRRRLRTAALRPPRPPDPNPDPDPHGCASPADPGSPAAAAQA

Cc1ncc([N+](=O)[O-])n1CC(O)CCl (stereo not given)
inactive: F380Y/beta2Delta -0.0158 | F380Y/beta4 -0.0171 | [1] -0.013 | R275C 0.00346 | R275C/beta1 -0.0317 | R275C/beta2Delta -0.0154 | R275C/beta4 -0.0435 | R275C/Slo1WT/beta2 -0.016

CC(C)(C#N)c1cc(Cn2cncn2)cc(C(C)(C)C#N)c1
inactive: F380Y/beta2Delta 0.0269 | F380Y/beta4 -0.0138 | [1] 0.043 | R275C -0.0232 | R275C/beta1 0.00836 | R275C/beta2Delta 0.00182 | R275C/beta4 -0.00704 | R275C/Slo1WT/beta2 -0.000892

CN(CCOc1ccc(NS(C)(=O)=O)cc1)CCc1ccc(NS(C)(=O)=O)cc1
inactive: F380Y/beta2Delta 0.0285 | F380Y/beta4 0.0111 | [1] -0.0274 | R275C -0.101 | R275C/beta1 0.0214 | R275C/beta2Delta -0.0483 | R275C/beta4 -9.6e-05 | R275C/Slo1WT/beta2 -0.00913

Cc1ccsc1C(=CCCN1CCC[C@@H](C(=O)O)C1)c1sccc1C
inactive: F380Y/beta2Delta 0.0383 | F380Y/beta4 0.0453 | [1] 0.0044 | R275C -0.056 | R275C/beta2Delta 0.0627 | R275C/beta4 0.0287 | R275C/Slo1WT/beta2 0.0117
active: R275C/beta1 0.0901

NS(=O)(=O)c1cc(C(=O)O)c(NCc2ccco2)cc1Cl
inactive: F380Y/beta2Delta -0.0211 | F380Y/beta4 0.0269 | [1] -0.028 | R275C -0.0468 | R275C/beta1 -0.0154 | R275C/beta2Delta -0.0184 | R275C/beta4 0.000317 | R275C/Slo1WT/beta2 0.0743

Cn1nnc2c(C(N)=O)ncn2c1=O
inactive: F380Y/beta2Delta -0.0261 | F380Y/beta4 -0.0309 | [1] 0.0144 | R275C -0.00524 | R275C/beta1 -0.0169 | R275C/beta2Delta 0.0357 | R275C/beta4 -0.0137 | R275C/Slo1WT/beta2 0.06

CNNCc1ccc(C(=O)NC(C)C)cc1
active: R275C -0.164
inactive: F380Y/beta2Delta 0.00407 | F380Y/beta4 -0.0214 | [1] -0.0918 | R275C/beta1 -0.022 | R275C/beta2Delta -0.0281 | R275C/beta4 0.042 | R275C/Slo1WT/beta2 0.0113

CC(Oc1c(Cl)cccc1Cl)C1=NCCN1 (stereo not given)
inactive: F380Y/beta2Delta -0.00369 | F380Y/beta4 0.0154 | [1] 0.00177 | R275C -0.0395 | R275C/beta1 0.0393 | R275C/beta2Delta 0.00761 | R275C/beta4 0.0269 | R275C/Slo1WT/beta2 0.0415

O=C(O)/C=C/c1ccc(Cn2ccnc2)cc1
inactive: F380Y/beta2Delta -0.0133 | F380Y/beta4 0.00948 | [1] -0.0199 | R275C 0.0013 | R275C/beta1 0.0161 | R275C/beta2Delta 0.00561 | R275C/beta4 -0.0096 | R275C/Slo1WT/beta2 0.0187

Cc1nc2ccc(CN(C)c3ccc(C(=O)N[C@@H](CCC(=O)O)C(=O)O)s3)cc2c(=O)[nH]1
inactive: F380Y/beta2Delta -0.00369 | F380Y/beta4 0.0379 | [1] -0.00311 | R275C -0.0146 | R275C/beta1 0.00396 | R275C/beta2Delta -0.00877 | R275C/beta4 -0.00369 | R275C/Slo1WT/beta2 -0.0401

CN1CCC(=C2c3ccccc3CC(=O)c3sccc32)CC1
inactive: F380Y/beta2Delta 0.00285 | F380Y/beta4 0.0281 | [1] 0.0191 | R275C -0.082 | R275C/beta1 0.0422 | R275C/beta2Delta 0.0873 | R275C/beta4 0.0237 | R275C/Slo1WT/beta2 0.0313

CC(=O)Oc1ccccc1C(=O)Nc1ncc([N+](=O)[O-])s1
active: [1] 0.139 | R275C/beta2Delta 0.237
inactive: F380Y/beta2Delta -0.0604 | F380Y/beta4 -0.0482 | R275C -0.00393 | R275C/beta1 0.0452 | R275C/beta4 0.0513 | R275C/Slo1WT/beta2 0.00625

CC(C)c1ccc2oc3nc(N)c(C(=O)O)cc3c(=O)c2c1
inactive: F380Y/beta2Delta 0.00122 | F380Y/beta4 0.0364 | [1] 0.0473 | R275C -0.0223 | R275C/beta1 -0.0119 | R275C/beta2Delta 0.0807 | R275C/beta4 -0.00203 | R275C/Slo1WT/beta2 0.0208

C#C[C@]1(O)CC[C@H]2[C@@H]3[C@H](C)CC4=C(CCC(=O)C4)[C@H]3CC[C@@]21C
active: [1] 0.094 | R275C/beta1 0.155
inactive: F380Y/beta2Delta 0.02 | F380Y/beta4 0.0383 | R275C -0.0625 | R275C/beta2Delta 0.0649 | R275C/beta4 0.0734 | R275C/Slo1WT/beta2 0.0272

OCc1cccnc1
inactive: F380Y/beta2Delta 0.033 | F380Y/beta4 0.017 | [1] -0.0204 | R275C -0.0301 | R275C/beta1 -0.00726 | R275C/beta2Delta -0.015 | R275C/beta4 -0.00528 | R275C/Slo1WT/beta2 0.0162

CN1[C@@H]2CC[C@H]1CC(OC(=O)c1c[nH]c3ccccc13)C2 (stereo not given in full)
inactive: F380Y/beta2Delta 0.0725 | F380Y/beta4 0.0611 | [1] -0.0185 | R275C -0.064 | R275C/beta1 0.026 | R275C/beta2Delta 0.045 | R275C/beta4 0.0432 | R275C/Slo1WT/beta2 0.00303

C[C@]12C[C@H](O)[C@H]3[C@@H](CCC4=CC(=O)CC[C@@]43C)[C@@H]1CC[C@@H]2C(=O)CO
inactive: F380Y/beta2Delta -0.00742 | F380Y/beta4 0.0166 | [1] 0.0373 | R275C -0.04 | R275C/beta1 0.00127 | R275C/beta2Delta 0.0285 | R275C/beta4 0.0631 | R275C/Slo1WT/beta2 0.00421

NC1CCN(c2nc3c(cc2F)c(=O)c(C(=O)O)cn3-c2ccc(F)cc2F)C1 (stereo not given)
inactive: F380Y/beta2Delta -0.101 | F380Y/beta4 0.00828 | [1] 0.0186 | R275C -0.0155 | R275C/beta1 -0.00647 | R275C/beta2Delta -0.0395 | R275C/beta4 -0.0109 | R275C/Slo1WT/beta2 0.0163

Nc1[nH]c(=O)ncc1F
inactive: F380Y/beta2Delta 0.0238 | F380Y/beta4 0.00948 | [1] 0.00877 | R275C 0.0013 | R275C/beta1 -0.0522 | R275C/beta2Delta 0.00516 | R275C/beta4 -0.00411 | R275C/Slo1WT/beta2 -0.0674

CCOC(=O)O[C@]1(C(=O)OCCl)CC[C@H]2[C@@H]3CCC4=CC(=O)C=C[C@]4(C)[C@H]3[C@@H](O)C[C@@]21C
inactive: F380Y/beta2Delta -0.0465 | F380Y/beta4 0.0515 | [1] 0.0345 | R275C -0.0297 | R275C/beta1 0.0209 | R275C/beta2Delta 0.00232 | R275C/beta4 0.00823 | R275C/Slo1WT/beta2 0.00305

C[C@H]1COc2c(C3(N)CC3)c(F)cc3c(=O)c(C(=O)O)cn1c23
inactive: F380Y/beta2Delta -0.0452 | F380Y/beta4 -0.037 | [1] 0.00396 | R275C -0.0195 | R275C/beta1 -0.0326 | R275C/beta2Delta -0.0136 | R275C/beta4 -0.0013 | R275C/Slo1WT/beta2 -0.0265

COc1cc2nc(N3CCN(C(=O)C4CCCO4)CC3)nc(N)c2cc1OC (stereo not given)
inactive: F380Y/beta2Delta -0.00319 | F380Y/beta4 0.00186 | [1] -0.0172 | R275C 0.0113 | R275C/beta1 -0.0224 | R275C/beta2Delta -0.0771 | R275C/beta4 -0.0968 | R275C/Slo1WT/beta2 -0.0619

C#C[C@]1(O)CC[C@H]2[C@@H]3CCc4cc(OC)ccc4[C@H]3CC[C@@]21C
inactive: F380Y/beta2Delta -0.0353 | F380Y/beta4 0.0115 | [1] -0.0403 | R275C -0.0453 | R275C/beta1 0.019 | R275C/beta2Delta -0.00738 | R275C/beta4 0.00852 | R275C/Slo1WT/beta2 -0.04

CCOC(=O)c1ncn2c1CN(C)C(=O)c1cc(F)ccc1-2
inactive: F380Y/beta2Delta -0.0461 | F380Y/beta4 -0.0546 | [1] -0.0345 | R275C 0.00689 | R275C/beta1 0.00279 | R275C/beta2Delta 0.0168 | R275C/beta4 0.000313 | R275C/Slo1WT/beta2 0.022

COc1ccccc1N1CCN(CC(O)COc2cccc3ccccc23)CC1 (stereo not given)
active: F380Y/beta4 -0.114 | R275C/beta1 0.198 | R275C/beta4 0.167
inactive: F380Y/beta2Delta -0.0539 | [1] 0.00615 | R275C -0.067 | R275C/beta2Delta -0.0952 | R275C/Slo1WT/beta2 -0.0505

CCOC(=O)C1=C(C)NC(C)=C(C(=O)OC)C1c1cccc(Cl)c1Cl (stereo not given)
active: F380Y/beta2Delta -0.162 | F380Y/beta4 -0.261
inactive: [1] 0.00637 | R275C -0.00728 | R275C/beta1 -0.0274 | R275C/beta2Delta 0.0156 | R275C/beta4 0.114 | R275C/Slo1WT/beta2 -0.0293

CCN(CC)CC1CCCCN1CC(=O)N1c2ccccc2C(=O)Nc2cccnc21 (stereo not given)
inactive: F380Y/beta2Delta 0.0497 | F380Y/beta4 -0.01 | [1] 0.0283 | R275C -0.0778 | R275C/beta1 0.0108 | R275C/beta2Delta 0.0199 | R275C/beta4 0.0303 | R275C/Slo1WT/beta2 0.0393

COC(=O)C1=C(C)NC(C)=C(C(=O)OCC(C)C)C1c1ccccc1[N+](=O)[O-] (stereo not given)
active: F380Y/beta2Delta 0.514 | F380Y/beta4 0.853 | [1] 0.622 | R275C 0.676 | R275C/beta1 0.741 | R275C/beta2Delta 0.206 | R275C/beta4 1.13 | R275C/Slo1WT/beta2 1.07

CCN1CC(CCN2CCOCC2)C(c2ccccc2)(c2ccccc2)C1=O (stereo not given)
inactive: F380Y/beta2Delta -0.000818 | F380Y/beta4 0.03 | [1] -0.0552 | R275C -0.0141 | R275C/beta1 -0.00917 | R275C/beta2Delta 0.0055 | R275C/beta4 0.000738 | R275C/Slo1WT/beta2 -0.0334

CC1(C)S[C@@H]2[C@H](N=CN3CCCCCC3)C(=O)N2[C@H]1C(=O)O
inactive: F380Y/beta2Delta -0.0627 | F380Y/beta4 -0.00589 | [1] -0.0112 | R275C 0.00945 | R275C/beta1 0.0251 | R275C/beta4 -0.0211 | R275C/Slo1WT/beta2 -0.0045
active: R275C/beta2Delta 0.116
